Rows were chosen to be rich in hits. Some 3.6% of all compounds tested hit in one or more screens of this group.
Mm-Cpn inhibitor: blocks the Methanococcus maripaludis chaperonin Mm-Cpn; 0.031% of 330,000 active; Potency, µM (doses to about 76.9 µM), without a hit: top-dose activity, negative = inhibition, actives largely listed as inhibitors; purified Mm-Cpn ATPase, ADP Transcreener TR-FRET; AID 504842; also: % is scaled to controls: 0 for no effect and ±100 for the full control effect; nearly all actives have a fitted effect of over 80% in size
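Purified archaeal Mm-CPN (25nM final) preincubated 10 min at 37degC with compound, then 10uM ATP for 30 min at 37degC; ADP measured by HTRF Transcreener TR-FRET; buffer 30 mM TRIS pH 7.4, 100mM KCl, 5mM MgCl2, 1mM DTT.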
aSyn yeast inh: rescues yeast growth from alpha-synuclein toxicity; Yeast expressing alpha-synuclein, growth rescue, BacTiter-Glo, 24 h; 0.14% of 370,000 active; Potency, µM (titrated, usually from 46.1 µM), without a hit: at the highest dose growth rescue (activation), most hits filed as activators; also: % of control where 0% means no effect; nearly all actives have a fitted effect of over 65% in size
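Readout is rescue of growth in alpha-synuclein-expressing yeast, so inhibitors of toxicity appear as activators. Growth after 24 hr at 30 deg C in galactose medium is quantified by luminescence.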
Abeta rescue: compounds reversing amyloid beta toxicity in yeast; yeast expressing A-beta42, growth rescue, OD600, 48 h; response scale: 0% DMSO, 100% iron-clioquinol control; Potency, µM (titrated, usually from 46.1 µM), usual class: activators; 0.063% of 410,000 active; AID 1347071; also: nearly all actives have a fitted effect of over 55% in size
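Yeast growth medium received pinned compounds, then yeast cells expressing toxic A-beta were added; plates incubated at 30 C for 48 hr. Growth read as absorbance at 600 nm, normalized to DMSO and equimolar FeCl3 plus clioquinol controls.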
ClpP mod: qHTS Assay for Activators of ClpP. ATP-dependent Clp protease proteolytic subunit (Bacillus subtilis (strain 168)), P80244. purified B. subtilis ClpP, FRET peptide cleavage, 20 min. Potency, µM (top dose mostly 57.5 µM), without a hit: at the highest dose activity change, negative = active. 1.9% of 340,000 active. AID 651965, 2013; active = well fitted falling curve with a large enough effect; inconclusive = small, poorly fitted or top-dose-only effect; inactive = no such curve, though single readings can be large or run the other way; also: the source files actives as falling curves though it sought activators and does not explain the sign; nearly all actives have a fitted effect of over 65% in size
Target sequence (P80244 whole entry, looked up): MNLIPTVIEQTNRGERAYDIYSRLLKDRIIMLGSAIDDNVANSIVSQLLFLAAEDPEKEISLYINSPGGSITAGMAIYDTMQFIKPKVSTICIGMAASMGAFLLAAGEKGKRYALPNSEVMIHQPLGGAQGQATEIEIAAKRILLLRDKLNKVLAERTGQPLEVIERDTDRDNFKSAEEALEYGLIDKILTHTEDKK
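FRET quenching reversal measured ClpP activation: 10 microg/mL B. subtilis ClpP at pH 8 with the FRET-FV decapeptide, read at 430 nm after 320 nm excitation. The 20-min minus 0-min signal was scaled between DMSO/no-enzyme wells and ADEP (5.8 microM final).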
FUS suppressor: rescues growth of FUS-expressing yeast; 0.24% of 390,000 active; S. cerevisiae FUS-expressing, growth rescue, OD600, 24 h; AID 1347120; Potency, µM (doses to about 76.6 µM), actives largely listed as activators;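 also: plate controls were DMSO vehicle for no effect and reference control for full effect; nearly all actives have a fitted effect of over 55% in size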
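Read-out: OD at 600 nm after 24hr at 30C, reporting rescue of FUS-induced yeast toxicity. Cells at OD 0.005 in galactose (2%) minimal medium; compounds tested in a dilution series; CP55940 titration from 92uM final as control.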
TDP43 rescue: inhibitors of TDP-43 toxicity in yeast | TDP-43 expressing yeast growth rescue, BacTiter-Glo, 24 h | Potency, µM (series often up to 46.1 µM), for the others: top-dose growth rescue (activation), most hits filed as activators | 1.8% of 410,000 active | AID 652104; also: % of control where 0% means no effect; nearly all actives have a fitted effect of over 50% in size
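In this qHTS, compounds that restore growth of yeast expressing TDP-43 appear as activators. Cells (OD600=0.02, galactose medium, raffinose-pregrown) are incubated with compound 24 hr at 30 deg C and growth is quantified by BacTiter-Glo.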
Numbers without * were called inactive; i = inactive; ? = inconclusive; . = not tested or not shown; [ ] = dose if it differs, or a comment. Unless noted, calls follow the shape of the dose curve; as a rule, active = well fitted curve in the direction sought with a large enough effect; inconclusive = small, poorly fitted or top-dose-only effect, or another doubt; inactive = no such curve, though single readings can be large; an effect the other way counts as inactive or inconclusive. Potency is read from the fitted curve at half-maximal effect.

SMILES | Mm-Cpn inhibitor | aSyn yeast inh | Abeta rescue | ClpP mod | FUS suppressor | TDP43 rescue
O=C(Nc1ccc(Cl)cc1)N1CCC(CN2CCCCCC2)CC1 | . | . | i | -5% | i | 6%[9.22 µM]
Cc1ccc2c(c1)-c1cc(C)nn1C(c1cc(Br)ccc1O)N2 (stereo not drawn) | . | . | i | 5% | i | 21%
CCc1ccc(C(=O)c2cn(CC(=O)Nc3cc(C)ccc3C)c3nc(C)ccc3c2=O)cc1 | . | . | i | -1% | i | -23%
O=c1[nH]c2cc3c(cc2cc1C(c1nnnn1Cc1ccccc1)N1CCCCCC1)OCCO3 (stereo not drawn) | -5% | 8% | i | -26% | i | -8%
CC(C)N(CC#CC(O)(c1ccccc1)c1ccccc1)C(C)C | -2% | -3% | i | 32µM* | i | -19%
Brc1ccc(-c2nc3ccccc3s2)s1 | 40µM* | -11% | i | 28µM* | i | -9%
COc1ccc(C(=O)Cc2nnc(C)s2)cc1 | 0% | 10% | i | 20µM* | . | -2%
CN(CC(=O)Nc1cccc(F)c1)C(=O)c1cc(-c2ccccc2)nc2ccccc12 | -17% | 0% | i | -3% | i | -4%
CC1(CCc2ccc3c(c2)OCO3)NC(=O)c2ccccc2N1 (stereo not drawn) | 0% | 7% | i | 28µM* | i | 20%
COc1ccc(C2CC(=O)N(C)c3ccccc3S2)cc1 (stereo not drawn) | 2% | 18% | i | . | i | 13µM*
c1ccc(-c2cn3ccccc3n2)cc1 | . | -4% | i | . | i | -19%
CCc1cccc(NC(=O)Cn2nc(-c3cc(C)ccc3C)ccc2=O)c1 | . | . | ? | -1% | ? | 28µM*
CC(C)=CCC/C(C)=C/CC/C(C)=C/CCC1(C)CCc2cc(O)ccc2O1 (stereo not drawn) | . | -8% | . | -2% | . | .
CCc1ccc2c(c1)c(=O)c(S(=O)(=O)c1ccc(F)cc1)cn2CC(=O)Nc1ccc(C)cc1C | . | . | i | -18% | i | 3%
CCN(c1ccccc1)S(=O)(=O)c1cc(C(=O)OC(C)C(=O)Nc2ccc3c(c2)OCCO3)ccc1C (stereo not drawn) | -4% | -2% | . | -8% | 18µM* | -10%
OC(c1ccc(F)c(F)c1)c1nc(-c2cccc(F)c2)cs1 (stereo not drawn) | . | 20% | i | -2% | i | 22µM*
CC(C)COc1ccc(N)cc1OCC(C)C | 0% | -2% | i | . | ? | 11µM*
Cc1ccc2oc(=O)n(CCCOc3ccccc3)c2c1 | 1% | 8% | i | -1% | i | 35µM*
O=C(NC1CCCCC1)c1ccc(-c2cn[nH]c2)c2ccoc12 | . | 0% | i | 4% | i | 22µM*
C[C@]12CC[C@@H]3c4ccc(O)cc4CC[C@H]3[C@@H]1C[C@@H](O)[C@@H]2O | 0% | 8% | i | 0% | i | 0%
O=C1CC2(CCN(S(=O)(=O)c3ccccc3)CC2)Oc2ccccc21 | -1% | 15% | i | ? | i | 20µM*
CCOC(=O)COc1ccc2nsnc2c1Cl | ? | 1% | i | 35µM* | ? | 14%
Cc1ccc(S(=O)(=O)N2CCCCC2)cc1NC(=O)c1cncc(Br)c1 | -2% | -1% | i | 11µM* | ? | -20%
CSc1nc(NCc2ccccc2)c2c3c(sc2n1)CN(C)CC3 | -2% | 0% | i | 14µM* | i | -5%
S=C(NCc1cccs1)Nc1ccc(Br)cc1Cl | 0% | -11% | ? | 0% | i | 35µM*
COc1ccccc1CNc1cc(-c2ccccc2)ccc1OC | 0% | -12% | i | 25µM* | . | 13µM*
CCN(CC)CCNC(=O)c1c2c(nc3ccccc13)C(=O)N(C1CCCCC1)C2 | . | . | i | 28µM* | i | 15%
